Experimental data: PubChem BioAssay (NCATS)
Values joined by “and” are separate entries in the source; they are usually repeats but may differ in a detail not shown here. Equal entries are not always repeated. Results filed as inconclusive are left out. Unmarked numbers belong to inactive results. Active and inactive are the calls of the source. The call rests on the fitted dose curve; in most records, active means well fitted curve in the direction sought with a large enough effect; inconclusive means small, poorly fitted or top-dose-only effect, or another doubt; inactive means no such curve, though single readings can be large; an effect the other way counts as inactive or inconclusive.

What was measured:
[1] = P-glycoprotein substrates identified in KB-8-5-11 adenocarcinoma cell line, qHTS therapeutic library screen (AID 1346987); further: nearly all actives have a fitted effect of over 65% in size
Method in brief: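 KB-8-5-11, a colchicine-selected P-gp-overexpressing KB-3-1 subline, was grown without colchicine for the assay. Cells were seeded at 500 cells/well, dosed in concentration-response and incubated 72 h at 37 degree C, 5% CO2. Viability was read by CellTiter-Glo luminescence.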

[2] = qHTS of pediatric cancer cell lines to identify multiple opportunities for drug repurposing: Primary screen for TC32 cells (AID 1347089); further: nearly all actives have a fitted effect of over 60% in size
Method in brief: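 TC32 cells, 500-1,000/well in growth medium, compound-treated 48 h at 37 °C; viability from CellTiter-Glo luminescence. Primary screen: MIPE 11-point (0.78 nM–46 µM final), NPC 8-point (0.59 nM–46 µM final); confirmatory at 11-point dilutions.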

[3] = qHTS of pediatric cancer cell lines to identify multiple opportunities for drug repurposing: Primary screen for DAOY cells (AID 1347090); further: nearly all actives have a fitted effect of over 55% in size
Method in brief: (§1)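 Eight- or eleven-point concentration series, 48 h treatment at 37 degrees C in growth media; readout CellTiter-Glo luminescence. Potency and efficacy were taken from the concentration-response curves.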

[4] = qHTS of pediatric cancer cell lines to identify multiple opportunities for drug repurposing: Primary screen for SJ-GBM2 cells (AID 1347091)
Method in brief: as §1

[5] = qHTS of pediatric cancer cell lines to identify multiple opportunities for drug repurposing: Primary screen for A673 cells (AID 1347092); further: nearly all actives have a fitted effect of over 45% in size
Method in brief: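 A673 cells (500-1,000 cells/well) were treated 48 hours at 37 degrees C with compounds at 11-point (0.78 nM to 46 µM) or 8-point (0.59 nM to 46 µM) dilutions. Viability read by CellTiter-Glo luminescence; concentration-response curves fitted.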

[6] = qHTS of pediatric cancer cell lines to identify multiple opportunities for drug repurposing: Primary screen for BT-37 cells (AID 1347094)
Method in brief: (§2)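 Quantitative HTS format: each compound titrated (MIPE 11 points from 0.78 nM, NPC 8 points from 0.59 nM) onto cells plated 5 hours earlier. After 48 h at 37 degrees C, CellTiter-Glo luminescence was recorded.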

[7] = qHTS of pediatric cancer cell lines to identify multiple opportunities for drug repurposing: Primary screen for NB-EBc1 cells (AID 1347095)
Method in brief: as §2

[8] = qHTS of pediatric cancer cell lines to identify multiple opportunities for drug repurposing: Primary screen for SK-N-SH cells (AID 1347098); further: nearly all actives have a fitted effect of over 65% in size
Method in brief: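 Cells (500-1,000/well) rested 5 h, then received compounds for 48 h; metabolically active cells were measured by CellTiter-Glo luminescence. Final concentrations spanned up to 46 µM (MIPE, 11-point) or 0.59 nM-46 µM (NPC, 8-point) in primary screens, 11-point in follow-ups.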

[9] = qHTS of pediatric cancer cell lines to identify multiple opportunities for drug repurposing: Primary screen for U-2 OS cells (AID 1347096); further: nearly all actives have a fitted effect of over 50% in size
Method in brief: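 Cells (500-1,000/well) in growth media were settled 5 h at 37 degrees C, then given compounds for 48 h. Viability was read as CellTiter-Glo luminescence. Primary runs used MIPE at 11 points (0.78 nM-46 µM) and NPC at 8 points (0.59 nM-46 µM); follow-ups used 11 points.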

[10] = qHTS of pediatric cancer cell lines to identify multiple opportunities for drug repurposing: Primary screen for Saos-2 cells (AID 1347097); further: nearly all actives have a fitted effect of over 40% in size
Method in brief: as §2

[11] = NS1 protein of Zika virus - qHTS assay to identify small molecule inhibitors in human HEK 293 cells (AID 1347053); further: nearly all actives have a fitted effect of over 55% in size
Method in brief: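 Following 20 h seeding, HEK 293 cells took compound, then 1 h later ZIKV MR766 (MOI = 0.5). Incubation ran 24 h at 37 C before TR-FRET detection of NS1; a drop in signal indicates inhibition.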

[12] = qHTS of pediatric cancer cell lines to identify multiple opportunities for drug repurposing: Primary screen for SK-N-MC cells (AID 1347093)
Method in brief: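 Metabolically active cells were quantified by ATP-dependent luminescence (CellTiter-Glo, 15 min at room temperature) following 48 h treatment. Cells had been plated at 500-1,000 per well and settled for 5 h beforehand.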
Potency means the concentration at half of the fitted maximal effect.

Row | SMILES | Potency [1] | Potency [2] | Potency [3] | Potency [4] | Potency [5] | Potency [6] | Potency [7] | Potency [8] | Potency [9] | Potency [10] | Potency [11] | Potency [12]
1 | CO[C@H]1/C=C\O[C@@]2(C)Oc3c(C)c(O)c4c(O)c(c5c(nc6cc(C)ccn65)c4c3C2=O)NC(=O)C(C)=CC=C[C@H](C)[C@H](O)[C@@H](C)[C@@H](O)[C@@H](C)[C@H](OC(C)=O)[C@H]1C | inactive | inactive | inactive | inactive | inactive | inactive | inactive | inactive | – | – | – | –
2 | Cc1ccc2c(c1)c1c(n2CCc2ccc(C)nc2)CCN(C)C1 | inactive | inactive | inactive | inactive | inactive | inactive | inactive | – | inactive | inactive | – | –
3 | C[C@H]1[C@H](O)O[C@@H]2O[C@@]3(C)CC[C@@H]4[C@H](C)CC[C@@H]1[C@@]24OO3 | 18.7 µM (active) | – | – | – | 7.43 µM (active) | 3.85 µM (active) | 3.72 µM (active) | – | – | 2.96 µM (active) | 26.4 µM (active) | 1.05 µM (active)
4 | COc1c(C)c2c(c(O)c1CC=C(C)CCC(=O)O)C(=O)OC2 | 6.62 µM (active) | 5.23 µM (active) | – | – | – | 1.53 µM (active) | 0.743 µM (active) | – | – | inactive | – | 1.18 µM (active)
5 | CC1=C[C@@H]2[C@@H]([C@@H](O)C[C@@]3(C)[C@H]2C[C@@H](C)[C@]3(O)C(=O)CO)[C@@]2(C)Cc3cnn(-c4ccccc4)c3C=C12 | 16.4 µM (active) | – | – | 20.9 µM (active) | 18.7 µM (active) | – | 23.5 µM (active) | – | inactive | 29.6 µM (active) | – | –
6 | C[C@@H](O[C@H]1OCCN(Cc2n[nH]c(=O)[nH]2)[C@@H]1c1ccc(F)cc1)c1cc(C(F)(F)F)cc(C(F)(F)F)c1 | 20.9 µM (active) | inactive | – | 23.5 µM (active) | – | – | – | – | inactive | 26.4 µM (active) | – | –
7 | C[C@H]1COC2=C1C(=O)C(=O)c1c2ccc2c1CCCC2(C)C | – | inactive | inactive | 20.9 µM (active) | inactive | – | – | – | inactive | 5.9 µM (active) | inactive | –
8 | CCCCCCCCCCCCCC(=O)N[C@H](CO)[C@H](O)c1ccc([N+](=O)[O-])cc1 | inactive | inactive | – | – | – | 13.7 µM (active) | – | – | inactive | 18.7 µM (active) | – | –
9 | c1ccc(-c2oc3ncnc(NC[C@@H]4CCCO4)c3c2-c2ccccc2)cc1 | 20.9 µM (active) and 20.6 µM (active) | – | – | – | 23.5 µM (active) | – | – | 24.1 µM (active) | inactive | 29.6 µM (active) | – | –
10 | CC(C)N(CCCNC(=O)Nc1ccc(C(C)(C)C)cc1)C[C@H]1O[C@@H](n2cc(Br)c3c(N)ncnc32)[C@H](O)[C@H]1O | inactive | inactive | – | – | – | 24.3 µM (active) | inactive | 24.1 µM (active) | inactive | – | – | –
11 | Cc1c(-c2cccc3c(CCCOc4cccc5ccccc45)c(C(=O)O)n(Cc4cccnc4)c23)c(COc2ccc(N3CCN([S+](=O)([O-])N(C)C)CC3)cc2)nn1C | inactive | inactive | – | – | 23.5 µM (active) | – | – | inactive | inactive | – | – | 10.5 µM (active)
12 | COc1cc([C@@H]2c3cc4c(cc3[C@@H](O[C@@H]3O[C@@H]5CO[C@@H](C)O[C@@H]5[C@H](O)[C@@H]3O)[C@H]3COC(=O)[C@H]23)OCO4)cc(OC)c1O | – | 1.04 µM (active) | 1.48 µM (active) | 0.59 µM (active) | – | 0.485 µM (active) | 0.187 µM (active) | – | – | 3.32 µM (active) | 1.18 µM (active) | 0.469 µM (active)
13 | O=C(c1ccc(F)c(F)c1Nc1ccc(I)cc1F)N1CC(O)([C@H]2CCCCN2)C1 | 20.9 µM (active) | inactive | – | 4.69 µM (active) | 0.0235 µM (active) | 1.09 µM (active) | 1.66 µM (active) | – | 14.8 µM (active) | 1.87 µM (active) | – | –
14 | COc1cc2nccc(Oc3ccc(NC(=O)Nc4cc(C)on4)c(Cl)c3)c2cc1OC | 11.8 µM (active) and 13 µM (active) | – | 5.9 µM (active) | 14.8 µM (active) | – | 24.3 µM (active) | 13.2 µM (active) | 19.2 µM (active) | 18.7 µM (active) | 14.8 µM (active) | – | –
15 | CN(C)N=Nc1nc[nH]c1C(N)=O | 1.87 µM (active) | – | – | – | inactive | – | – | inactive | inactive | inactive | – | –
16 | COc1ccc(-c2cc(=O)c3c(O)cc(O[C@@H]4O[C@H](CO[C@@H]5O[C@@H](C)[C@H](O)[C@@H](O)[C@@H]5O)[C@@H](O)[C@H](O)[C@@H]4O)cc3o2)cc1O | inactive | inactive | – | inactive | – | inactive | inactive | 27.1 µM (active) | inactive | inactive | – | 7.43 µM (active)
17 | C[C@H](c1ccc(F)cc1CCCC(=O)O)N(c1cc(F)ccc1F)S(=O)(=O)c1ccc(Cl)cc1 | inactive | inactive | – | – | 18.7 µM (active) | – | inactive | 19.2 µM (active) | inactive | – | – | 3.72 µM (active)
18 | NC(=O)c1noc([C@H](CCCC2CCCCC2)CC(=O)NO)n1 | – | inactive | 14.8 µM (active) | 18.7 µM (active) | 9.35 µM (active) | 21.7 µM (active) | 20.9 µM (active) | – | inactive | – | 13.2 µM (active) | 7.43 µM (active)
19 | NC(=O)c1ncn([C@@H]2O[C@H](CO)[C@@H](O)[C@@H]2O)n1 | inactive | inactive | – | inactive | inactive | inactive | – | inactive | inactive | inactive | – | –
20 | O=S(=O)(O)c1ccc2cc(N=Nc3cc(S(=O)(=O)O)c4cccnc4c3O)ccc2c1 | inactive | inactive | – | inactive | – | – | – | – | inactive | – | – | 18.7 µM (active)
21 | NS(=O)(=O)c1ccc(Nc2nc(OCC3CCCCC3)c3[nH]cnc3n2)cc1 | inactive | inactive | – | 26.4 µM (active) | 23.5 µM (active) | – | – | – | – | 16.6 µM (active) | – | 6.62 µM (active)
22 | C[C@@H]1CCO[C@H]2Cn3cc(C(=O)NCc4ccc(F)cc4F)c(=O)c(O)c3C(=O)N12 | inactive | inactive | – | – | inactive | – | – | inactive | – | – | – | –
23 | O=C(O)c1ccc(O)c2ncc(N3CCOCC3)cc12 | inactive | – | – | – | – | – | 20.9 µM (active) | 30.4 µM (active) | – | 23.5 µM (active) | – | 18.7 µM (active)
